Calls of active or inactive are those of the source.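 How the source made its calls, unless noted: active means normalized viability below 100% at a tested concentration; inactive means the rest.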
Key:
[1] = Wnt pathway potentiators raising nuclear beta-catenin – imaging, WNT3A-conditioned medium, mouse C2C12, NPC library, primary screen (AID 1117326; in the data active means nuclear beta-catenin stimulation mostly above about 4.2%, no sharp cut-off; inactive means mostly below about 10%); settings: stronger effect = higher value
[2] = stimulators of insulin release from INS-1E, primary screen, cell-based, 5 mM glucose, NPC library (AID 1117329;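 active means compound raises insulin release from rat beta cells at 5 mM glucose, no numeric limit stated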); settings: rat INS-1E insulin secretion, at 10 µM, stronger effect = higher value
[3] = growth inhibition of GSK3B-pretreated HCT116 cells – cell-based, CellTiter-Glo, 0.2 to 20 µM (AID 1117336;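 active means compounds lowering colon cancer cell viability after pretreatment blocking the GSK3B kinase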); settings: HCT116 viability after GSK3B inhibitor, at 20 µM, stronger effect = higher value
[4] = inhibition of endothelial tube formation, primary screen, imaging, VEGF stimulated, CD31 staining, tube area, NPC library (AID 1117340;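 active means compound that reduces growth-factor-driven endothelial tube area in a mixed cell culture, no cutoff stated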); settings: VEGF-stimulated ADSC/ECFC co-culture, at 10 µM, stronger effect = higher value
[5] = GLP1 release stimulators, primary, NCI-H716, NPC library (AID 1117341;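 active means compound raises GLP1 secretion from the human gut endocrine cells, with no numeric limit stated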); settings: NCI-H716 cells, at 10 µM, stronger effect = higher value
[6] = HCT116 colon cancer cell growth inhibition, primary screen, CellTiter-Glo luminescence, NPC library (AID 1117342;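 active means compounds that lower survival of HCT116 colon cancer cells in the luminescence readout, no numeric limit stated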); settings: at 20 µM (top of the series)
[7] = reduced SW480 viability measured with CellTiter-Glo, NPC library, primary (AID 1117343;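 active means compounds that lower viability of the colon cancer cells in the luminescence readout, with no numeric limit stated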); settings: CellTiter-Glo luminescence; at 20 µM (top of the series) unless noted
[8] = NPC library primary testing for decreased DLD-1 cell viability via CellTiter-Glo (AID 1117346;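 active means compounds that lower survival of DLD-1 colon cancer cells in the luminescence readout, no cutoff given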); settings: DLD-1 viability, CellTiter-Glo luminescence; at 20 µM (top of the series)
[9] = viability loss with induced miR-34 in A549 – imaging, A549 dox-inducible miR-34, nuclei and caspase counts, primary screen (AID 1347080;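 active means compounds whose cell count with miR-34 switched on is under 0.7 times the count with it off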); settings: A549 miR-34 inducible, Hoechst nuclei count, 48 h
[10] = drug combination growth inhibition, ovarian cancer – cell-based, oncology-focused library, rucaparib conditional, profiling panel (AID 1508598); settings: patient-derived ovarian cancer cells, CellTiter-Glo viability, 144 h, stronger effect = lower value
[11] = P. berghei load reduction in hepatocytes – cell-based, HepG2, luciferase luminescence, HepG2 viability, primary screen (AID 624349; in the data active means parasite load remaining mostly below about 12%, no sharp cut-off; inactive means mostly above about 10%;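 further: 100% = mean of DMSO negative control wells on the same plate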); settings: P. berghei liver stage in HepG2, luciferase luminescence, concentration not given here; parasite load remaining: stronger effect = lower value; viability: measured here: HepG2 viability without parasites
[12] = MELAS cybrid and Rieske KO viability enhancers – cell-based, MELAS cybrids, Rieske KO mouse fibroblasts, CellTiter-Glo, primary screen (AID 1508586;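 active means mean z-score across replicates of 1.96 or higher in either the MELAS or the Rieske mutant cell line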;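 further: z relative to plate mean and SD of compound and empty wells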); settings: low glucose
[13] = galactose survival enhancers in mitochondrial complex I cybrids – cell-based, galactose medium, ATP luminescence, primary screen (AID 1645843;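 active means z-score of at least 1.8 in each of two replicates, scored against plate mean and spread of sample wells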;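 further: positive z means more ATP and so rescue of galactose-driven cybrid death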); settings: complex I mutant cybrid cells, 72 h, stronger effect = higher value
[14] = stronger effect = lower value, cell number ratio, induced over uninduced
[15] = measured here: relative caspase fold change +Dox/-Dox
[16] = measured here: total cells with miR-34 induction, stronger effect = lower value
[17] = measured here: total cells without miR-34 induction
[18] = MELAS cybrid survival, CellTiter-Glo 48 h, stronger effect = higher value
[19] = Rieske KO mouse fibroblast survival, CellTiter-Glo 72 h

CCCCCCCCCCCCCCCCNc1ccc(C(=O)O)cc1
inactive: nuclear beta-catenin stimulation ([1]; at 10 µM) 11.3% | insulin secretion stimulation [2] 4.2% | GLP1 secretion stimulation [5] -2.9% | inhibition of viability [6] 45% | fold change [9, 14] 0.865
1.2%: nuclear beta-catenin stimulation ([1]; stimulation, at 2 µM)
5010: cell count [9, 17]
0.501: fold change [9, 15]
active: viability decrease [3] 68.9% | tube area decrease [4] 109% | viability decrease (inhibition) [7] 72.6% | viability decrease (inhibition) [8] 61.9%
4330: cell count [9, 16]

Nc1cccc2c1CN(C1CCC(=O)NC1=O)C2=O (stereo not drawn)
active: viability ([10]; at 0.00488 µM, OCI-P5x cells, without rucaparib) 95.9%
inactive: viability ([10]; at 0.000305 µM, OCI-C5x cells, with rucaparib 10 µM, 100% = cells with rucaparib alone) 116% | viability ([10]; at 0.000305 µM, OCI-C5x cells, without rucaparib) 116% | viability ([10]; at 0.000305 µM, OCI-P5x cells, with rucaparib 20 µM, 100% = cells with rucaparib alone) 126% | viability ([10]; at 0.000305 µM, OCI-P5x cells, without rucaparib) 106% | viability ([10]; at 0.00122 µM, OCI-C5x cells, with rucaparib 10 µM, 100% = cells with rucaparib alone) 122% | viability ([10]; at 0.00122 µM, OCI-C5x cells, without rucaparib) 116% | viability ([10]; at 0.00122 µM, OCI-P5x cells, with rucaparib 20 µM, 100% = cells with rucaparib alone) 130% | viability ([10]; at 0.00122 µM, OCI-P5x cells, without rucaparib) 105% | viability ([10]; at 0.00488 µM, OCI-C5x cells, with rucaparib 10 µM, 100% = cells with rucaparib alone) 126% | viability ([10]; at 0.00488 µM, OCI-C5x cells, without rucaparib) 115% | viability ([10]; at 0.00488 µM, OCI-P5x cells, with rucaparib 20 µM, 100% = cells with rucaparib alone) 123% | viability ([10]; at 0.0195 µM, OCI-C5x cells, with rucaparib 10 µM, 100% = cells with rucaparib alone) 113% | viability ([10]; at 0.0195 µM, OCI-C5x cells, without rucaparib) 114% | viability ([10]; at 0.0195 µM, OCI-P5x cells, with rucaparib 20 µM, 100% = cells with rucaparib alone) 125% | viability ([10]; at 0.0195 µM, OCI-P5x cells, without rucaparib) 107% | viability ([10]; at 0.0781 µM, OCI-C5x cells, with rucaparib 10 µM, 100% = cells with rucaparib alone) 120% | viability ([10]; at 0.0781 µM, OCI-C5x cells, without rucaparib) 132% | viability ([10]; at 0.0781 µM, OCI-P5x cells, with rucaparib 20 µM, 100% = cells with rucaparib alone) 133% | viability ([10]; at 0.0781 µM, OCI-P5x cells, without rucaparib) 109% | viability ([10]; at 0.313 µM, OCI-C5x cells, with rucaparib 10 µM, 100% = cells with rucaparib alone) 118% | viability ([10]; at 0.313 µM, OCI-C5x cells, without rucaparib) 117% | viability ([10]; at 0.313 µM, OCI-P5x cells, with rucaparib 20 µM, 100% = cells with rucaparib alone) 129% | viability ([10]; at 0.313 µM, OCI-P5x cells, without rucaparib) 109% | viability ([10]; at 1.25 µM, OCI-C5x cells, with rucaparib 10 µM, 100% = cells with rucaparib alone) 121% | viability ([10]; at 1.25 µM, OCI-C5x cells, without rucaparib) 119% | viability ([10]; at 1.25 µM, OCI-P5x cells, with rucaparib 20 µM, 100% = cells with rucaparib alone) 114% | viability ([10]; at 1.25 µM, OCI-P5x cells, without rucaparib) 103% | viability ([10]; at 5 µM, OCI-C5x cells, with rucaparib 10 µM, 100% = cells with rucaparib alone) 115% | viability ([10]; at 5 µM, OCI-C5x cells, without rucaparib) 117% | viability ([10]; at 5 µM, OCI-P5x cells, with rucaparib 20 µM, 100% = cells with rucaparib alone) 132% | viability ([10]; at 5 µM, OCI-P5x cells, without rucaparib) 110%

CC(C)(C)NC[C@H](O)COc1cccc2c1CCCC2=O
89.1%: viability [11]
1.03: fold change [9, 15]
0.045: z-score [12, 19]
inactive: parasite load remaining [11] 68.1% | nuclear beta-catenin stimulation ([1]; at 10 µM) 0% | insulin secretion stimulation [2] 3.7% | viability decrease [3] 17.1% | tube area decrease [4] 1% | GLP1 secretion stimulation [5] 8.6% | inhibition of viability [6] 13.8% | viability decrease (inhibition) [7] -11.3% | viability decrease (inhibition) [8] 2.7% | fold change [9, 14] 0.883 | z-score [12, 18] 0.581
9340: cell count [9, 16]
0.3%: nuclear beta-catenin stimulation ([1]; stimulation, at 2 µM)
10600: cell count [9, 17]

O=c1[nH]c(=O)c2[nH]c(=O)[nH]c2[nH]1
0.666: fold change [9, 15]
inactive: nuclear beta-catenin stimulation ([1]; at 10 µM) -2.4% | insulin secretion stimulation [2] -0.2% | viability decrease [3] -5.9% | tube area decrease [4] 8.1% | GLP1 secretion stimulation [5] -2.2% | inhibition of viability [6] -5.8% | viability decrease (inhibition) [7] -9.2% | viability decrease (inhibition) [8] 9.1% | fold change [9, 14] 0.877 | z-score [12, 18] 0.618 | z-score [13] 0.705
9490: cell count [9, 17]
0.253: z-score [12, 19]
-1.6%: nuclear beta-catenin stimulation ([1]; stimulation, at 2 µM)
8320: cell count [9, 16]

Reference: PubChem BioAssay
